Keap1-Nrf2 PPI – Keap1-Nrf2 protein-protein interaction inhibitors, primary screen, biochemical, fluorescence polarization, single point; inhibition, % at 9.4 µM; Keap1 Kelch-Nrf2 peptide fluorescence polarization, 1536-well; 340,000 compounds, 0.15% hits; Kelch-like ECH-associated protein 1 (Homo sapiens), Q14145; in the data active = inhibition above about 12%; inconclusive = no clear call, values can overlap the other calls; inactive = below about 7.3%;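 note: human Keap1 Kelch domain with fluorescein labeled Nrf2 9mer peptide probe; 0% = neutral control wells and 100% = peptide positive control; higher means more block of Keap1 binding to Nrf2 peptide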
cardiac RTF act – cardiac RTF calcium sensitivity activators, primary screen, biochemical, IANBD-TnC fluorescence, EC20 calcium; AID 493008, 2010; Troponin I, cardiac muscle (Homo sapiens) + Troponin T, cardiac muscle (Homo sapiens) + …; 340,000 compounds, 0.24% hits; IANBD-labeled TnC RTF fluorescence at EC20 calcium; 0% EC20 calcium, 100% full calcium; activation, % at 7.2 µM;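 active = activation above the mean over all tested compounds plus 3 SD, cut at about 30% in these data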;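 note: rise in fluorescence read as greater calcium sensitivity of cardiac thin filaments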
Cardiac RTF inh – cardiac RTF calcium sensitivity inhibitors, primary screen, biochemical, IANBD-TnC fluorescence, EC70 calcium | Troponin I, cardiac muscle (Homo sapiens) + Troponin T, cardiac muscle (Homo sapiens) + … | IANBD-labeled cardiac RTF, Ca2+ fluorescence | inhibition, % at 7.15 µM | 340,000 compounds, 0.12% hits;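 active = inhibition above the mean inhibition of all tested compounds plus 3 SD, cut at about 17% in these data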;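 note: assay run at fixed EC70 calcium of 1.6 mM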
C-LANA FP – inhibitors of KSHV C-LANA binding to DNA, primary screen, biochemical, fluorescence polarization, FAM-LBS DNA, MBP-C-LANA, single point; Kaposi's sarcoma herpesvirus LANA C-terminal domain (residues 932-1162) DNA binding; inhibition, % at 9 µM; 340,000 compounds, 0.078% hits; AID 504423, 2011;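 active = highest replicate inhibition at or above 60% at 9 µM, even if other replicates fall short; inactive = all replicates below 60% inhibition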;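 note: 0% = neutral control wells and 100% = 4 µM acridine orange control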
E coli Lon inh – inhibitors of E. coli Lon protease, primary screen, biochemical, fluorescence polarization; P0A9M0; inhibition, % at 7.94 µM; purified E. coli Lon protease; 360,000 compounds, 0.42% hits; AID 602123, 2011; in the data active = inhibition above about 13%, passing the limit was not always enough;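 note: 0% = enzyme with probe and DMSO and 100% = no enzyme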
Target sequence (P0A9M0 whole entry, looked up): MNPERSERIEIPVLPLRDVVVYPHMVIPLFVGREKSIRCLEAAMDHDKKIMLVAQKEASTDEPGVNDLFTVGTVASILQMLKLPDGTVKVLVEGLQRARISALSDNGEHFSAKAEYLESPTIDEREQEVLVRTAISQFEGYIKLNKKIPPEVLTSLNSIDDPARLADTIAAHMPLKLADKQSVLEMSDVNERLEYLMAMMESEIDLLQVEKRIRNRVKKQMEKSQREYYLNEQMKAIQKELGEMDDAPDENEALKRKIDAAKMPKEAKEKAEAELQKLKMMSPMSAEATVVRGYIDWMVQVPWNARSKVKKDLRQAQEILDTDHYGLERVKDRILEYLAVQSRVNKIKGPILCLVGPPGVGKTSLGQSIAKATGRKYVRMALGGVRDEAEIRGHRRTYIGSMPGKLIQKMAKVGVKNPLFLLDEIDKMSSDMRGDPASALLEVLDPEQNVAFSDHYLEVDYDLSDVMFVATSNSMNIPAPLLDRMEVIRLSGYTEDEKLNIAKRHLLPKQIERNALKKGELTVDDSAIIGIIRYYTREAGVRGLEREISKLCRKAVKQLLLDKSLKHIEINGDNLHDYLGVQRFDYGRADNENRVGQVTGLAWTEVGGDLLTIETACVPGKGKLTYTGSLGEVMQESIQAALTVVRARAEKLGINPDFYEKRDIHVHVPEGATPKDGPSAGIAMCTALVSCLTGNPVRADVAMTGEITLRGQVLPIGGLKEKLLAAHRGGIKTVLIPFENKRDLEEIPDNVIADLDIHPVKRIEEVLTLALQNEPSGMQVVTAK
Starred values were filed as active, the others as inactive; i = inactive; ? = inconclusive; . = not tested or not shown. Compounds with a hit are over-represented: about 0.82% of the library has one in this group of screens.

SMILES	Keap1-Nrf2 PPI	cardiac RTF act	Cardiac RTF inh	C-LANA FP	E coli Lon inh
COc1ccc(N(C(=O)C(C)C)S(=O)(=O)c2ccc3ccccc3c2)cc1	-2	-5	-9	-2	-7
Cc1cc(C)c(NC(=O)C2CCN(S(C)(=O)=O)CC2)c(C)c1	.	.	.	.	-4
CC(=O)c1c(C)[nH]c(C(=O)OCc2ccccc2)c1C	-3	4	2	9	-2
Cc1ccnc(Nc2ccc(CCO)cc2)n1	.	.	.	.	-5
O=C(CSc1nnc(Cc2cc(=O)[nH]c(=O)[nH]2)n1-c1ccc(Cl)cc1)NCC1CCCO1 (stereo unspecified)	?	1	1	5	22*
CCn1c(O)c(/C=N/NC(=O)c2ccncc2)c(=O)n(CC)c1=S	-159	97*	-88	-10	-203
Cn1c(CNc2ccc(Cl)cc2)nc2ccccc21	2	-1	-2	0	-5
CC(=O)Oc1ccc(N2C(=O)C3C(C2=O)C(C(=O)c2ccc(Cl)cc2)N2CCCC32)cc1 (stereo unspecified)	-8	45*	-39	9	6
Nc1c(C(=O)NCC2CCCO2)sc2nc3c(c(-c4ccco4)c12)CC/C3=C\c1ccco1 (stereo unspecified)	-4	11	25*	1	-7
CCN(CC)c1ccc2cc(NC(=O)CCC(=O)O)c(=O)oc2c1	8	70*	-65	33	24
Cc1ccc(N2C(=O)CSC2c2cccnc2)c(Cl)c1 (stereo unspecified)	2	-2	-6	1	2
CCCCN1C(=O)/C(=C/C=C2/CC(C)(C)CN2C)SC1=S	-122	396*	-457	-19	.
CC1CCCN(C(=O)COC(=O)CSc2ccc(C(N)=O)cc2[N+](=O)[O-])C1 (stereo unspecified)	1	-6	-10	-1	-6
CC(=O)N1CCN(c2ccccc2NC(=O)c2ccco2)CC1	3	-2	-7	1	6
COc1ccc(-[n+]2c(C)cc(/C=C3\Sc4ccccc4N3C)cc2C)cc1	-19	44*	-55	-11	-185
O=C(c1ccc[nH]1)N1O[C@@H]2C=C[C@H]1C2	-3	0	-6	0	-1
CCN(CC)c1ccc(/C=C2/SC(=O)N(C(C)C)C2=O)o1	-124	155*	-114	-9	-172
CCN(CC)c1ccc2cc(C(=O)Nc3ccccn3)c(=O)oc2c1	1	53*	-32	9	-120
CCOc1ccc(S(=O)(=O)Nc2cc(NS(=O)(=O)c3ccc(OCC)cc3)cc(C(=O)O)c2)cc1	22*	-3	-1	4	-16
Cc1ccc(N2C3=C(C(=O)CC(C)(C)C3)C(c3cn(C)nc3C)C3=C2CC(C)(C)CC3=O)cc1	0	17	-24	4	80*
CCOC(=O)C1=C(O)/C(=C/c2cn(CC(=O)NCC3CCCO3)c3ccccc23)SC1=Nc1ccc(C)cc1 (stereo unspecified)	-7	135*	-20	21	-6
Cc1ccc(N=Cc2sc(O)c3ccccc23)c(C)c1	-7	49*	-15	0	10
CCN(CC)c1ccc2cc(C(N)=O)c(=N)oc2c1	-209	.	.	-4	-92
NNC(=O)c1cc(O)c(O)c(O)c1	-3	2	-3	81*	-8
Oc1c(Br)cc(/C=N/n2c(-c3ccccc3)n[nH]c2=S)c(O)c1Br	24*	-2	-4	24	-6
SMILES	Keap1-Nrf2 PPI	cardiac RTF act	Cardiac RTF inh	C-LANA FP	E coli Lon inh
CCOc1ccc2ccccc2c1/C=N/NC(=O)c1ccncc1	0	10	-2	3	-5
CN(C)c1ccc(/C=C(\C#N)C(=O)c2ccccc2)cc1	-11	80*	-106	6	i
O=C1/C(=C/c2cccc(F)c2)Oc2cc(O)ccc21	-3	49*	-43	8	-46
COc1cccc(-n2c(Cc3cc(=O)[nH]c(=O)[nH]3)nnc2SCC(=O)NC2CCCCC2)c1	-4	2	-7	5	8
CN(c1ccc(Cl)cc1)c1cc2c(c3c1ccn3C)C1CCC2O1 (stereo unspecified)	.	.	.	.	-11
COc1ccc(C(=O)N/N=C(\C)c2ccc3c(c2)C2C=CCC2C(c2ccccc2)N3)cc1 (stereo unspecified)	-6	1	2	-1	5
Oc1cc(NCc2ccc(F)cc2)cc2cccnc12	4	2	-2	3	-11
O=C(COC(=O)CCc1c[nH]c(=O)[nH]1)Nc1ccccc1	7	1	-15	6	24*
Cc1ccccc1C(=O)N1CCC(C(=O)NC2CCCC2)CC1	0	2	4	1	-3
c1coc(-c2nc(-c3ccco3)c(-c3ccco3)nc2-c2ccco2)c1	-3	-36	107*	6	17*
Cc1cc(C)nc(NC(=O)c2c(Cl)cccc2Cl)n1	-1	-1	5	85*	1
Cc1cc(NC(=O)C(C)SCC(=O)N(C)CC(=O)Nc2ccc(Br)cc2C)no1 (stereo unspecified)	1	-5	-1	2	4
O=C(Nc1ccc2c(c1)OCCO2)C(c1ccnc2ccccc12)N1CCN(C/C=C/c2ccccc2)CC1 (stereo unspecified)	.	.	.	.	8
CC(OC(=O)CC(C)c1ccccc1)C(=O)Nc1ccc(Cl)cn1 (stereo unspecified)	4	0	-6	-1	1
C[C@@H]1CNC(=O)c2c(C(=O)N[C@H](C)c3ccccc3)ncn21	.	.	.	.	-6
Cc1ccc(O)c(C(=O)c2cc(C#N)c(=O)n(-c3nccs3)c2)c1	-28	69*	-111	21	-211
CN(CC(=O)Nc1c(Cl)cccc1Cl)C(=O)CCC1CCCC1	4	-2	5	0	3
CSc1nc2ccc(NC(=O)NC(=O)c3c(F)cccc3F)cc2s1	1	0	0	1	0
CCc1nc2c(OCC(=O)C(C)(C)C)cccn2c1N(C)C(=O)CC(C)C	.	.	.	.	-3
N#C/C(=C\C=C\c1ccccc1)c1nc(-c2ccc3c(c2)OCO3)cs1	0	34*	-24	4	-34
Cc1cccc(OCc2nn[nH]n2)c1C	-2	165*	6	2	-2
Cn1cc(/C=C/c2cc[n+](C)cc2)c2cc(Cl)ccc21	-142	206*	-178	-12	-287
Cc1ccccc1OCC(=O)OCC(=O)NCc1ccccc1	0	-4	7	0	-8
CCOc1ccc(CCN2C(=O)C(=O)N([C@@H](Cc3ccccc3)CN3CCC[C@H]3CN3C(=O)C(=O)NC[C@@H]3Cc3ccccc3)C[C@@H]2Cc2ccc(O)cc2)cc1	.	.	.	.	-5

Screening results from PubChem BioAssay.
